In PubChem BioAssay AID1814 (Broad Institute, 2009):
Out of some 300,000 compounds screened, about 22,000 (7.3%) were called active. Roughly 2% stayed inconclusive and do not appear here. No stated cut-off is given here; in the data, active means activity score below about -60%; inconclusive means mostly about -28% to -61%; inactive means positive scores. The entries come from a sample that favours actives as a whole.

Experiment: Activators via SNCA 5'UTR binding, MLPCN (AID 1814)
Settings: alpha-synuclein 5'UTR reporter, activators screen; stronger effect = lower value; tested at 7.5 µM

Row | Structure (SMILES) | activity score
1 | CCn1c(=N)n(CC(=O)c2cccc(OC)c2)c2ccccc21 | -124% (active)
2 | c1ccc(CCc2nc(-c3ccncc3)no2)cc1 | -99% (active)
3 | COc1cc(OC)cc(C(=O)NCC(=O)OCc2csc(-c3ccccc3)n2)c1 | -73.7% (active)
4 | Cc1ccc(SCC(=O)c2cc(C)c(OC(=S)N(C)C)c(C)c2)cc1 | -155% (active)
5 | COc1ccc(C(CC(=O)c2ccccc2)S(=O)(=O)c2ccccc2)cc1 (stereo unspecified) | -120% (active)
6 | O=C(c1cc(-c2ccc(O)cc2)on1)N1CCCc2ccccc21 | -95.6% (active)
7 | COc1ccc(-c2csc(Cc3nc(O)cs3)n2)cc1 | -207% (active)
8 | COc1ccc(/C(O)=C2/C(=O)C(=O)N(CCCN(C)C)C2c2ccccc2)cc1OC (stereo unspecified) | -86.9% (active)
9 | CCn1c2ccccc2c2cc(NC(=O)C/C(C)=N/NC(=O)c3ccccc3N)ccc21 | -110% (active)
10 | CC(C)(C)C(=O)CSc1nc2ccccc2o1 | -109% (active)
11 | CN(C)c1ccc(/C=C/C(=O)c2ccc(O)cc2)cc1[N+](=O)[O-] | -203% (active)
12 | O=C(NC(=S)NC1CCCCC1)c1ccc(Cl)cc1 | -160% (active)
13 | C[C@@H]1C[C@@H]2O[C@H]2/C=C\C=C\C(=O)Cc2c(Cl)c(O)cc(O)c2C(=O)O1 | -113% (active)
14 | O=c1c2ccccc2ncn1/N=C/c1ccccc1 | -192% (active)
15 | Cn1c(CN2CCOCC2)nc2cc(NC(=O)c3ccc(Cl)cc3)ccc21 | -163% (active)
16 | CCCCCc1ccc(-c2ccc(OCC)cc2)nc1 | 79.7% (inactive)

Row | Structure (SMILES) | activity score
17 | CN1CCN(CCCNC(=O)c2ccc(/C=C3\Oc4ccccc4N(Cc4ccc(Cl)cc4)C3=O)cc2)CC1 | 96.5% (inactive)
18 | COc1ccc2nc(Nc3nc(-c4ccncc4)cs3)sc2c1 | -122% (active)
19 | Cc1ccc(OCc2nc3ccccc3n2C)cc1 | -109% (active)
20 | NC(=O)Cc1ccc2sc(-c3ccccc3)nc2c1 | -98.2% (active)
21 | Cc1cc(=O)oc2cc(OCC3CC(c4ccccc4Cl)=NO3)ccc12 (stereo unspecified) | -132% (active)
22 | CNC(=S)N/N=C/c1ccc(N2CCOCC2)s1 | -100% (active)
23 | CCOC(=O)c1c(C)nc(-c2ccccc2)nc1NC(=O)C(C)C | -83.8% (active)
24 | CC(C)CNC(=O)c1cc(-c2ccc(Br)cc2)on1 | -187% (active)
25 | CS(=O)(=O)C1=NN2C(=N)/C(=C\c3ccc(OCCOc4ccccc4)cc3)C(=O)N=C2S1 | -73.6% (active)
26 | C/C(=C\C(=O)c1cccnc1)Nc1ccc(C)c(C)c1 | -88.7% (active)
27 | O=C(CC1CCCCC1)NCc1ccc(F)cc1 | -72.4% (active)
28 | Cc1ccc(N2C(=O)S/C(=C/c3cn(C)c4ccccc34)C2=O)cc1 | -177% (active)
29 | Cn1nc(C(F)(F)F)cc1-c1ccc(/C=C(\C#N)C(=O)c2cccc(C(F)(F)F)c2)s1 | -76.5% (active)
30 | O=C(/C=C/Sc1ncn[nH]1)c1ccc(Cl)cc1 | -73.9% (active)
31 | C(=N\Nc1ccc2ccccc2n1)/c1ccc2c(c1)OCO2 | 88.2% (inactive)
